Assay results reported in PubChem BioAssay (Tox21).
Inconclusive results are not listed. Active and inactive are the calls of the source. Unless noted, calls follow the shape of the dose curve; as a rule, active = well fitted curve in the direction sought with a large enough effect in the repeat runs; inconclusive = weak or mixed curves; inactive = no such curve, though single readings can be large; an effect the other way counts as inactive or inconclusive.

Columns and labels:
[1] = A CellTox Green Cytotoxicity Assay to monitor cytotoxicity in HepG2 cells - 8 hour (AID 1224890); also: nearly all actives have a fitted effect of over 45% in size
Summary of the method: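 Fluorescent DNA-binding dye, 600 HepG2 cells/well, 5 h preincubation then compound in DMSO; same plates read at 0–40 h, 37 C.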

[2] = qHTS assay to identify small molecule antagonists of the estrogen receptor alpha (ER-alpha) signaling pathway using the BG1 cell line in the presence of 0.1 nM 17-beta-estradiol - cell viability counter screen (AID 1259241); also: nearly all actives have a fitted effect of over 40% in size
Summary of the method: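 Measures cytotoxicity alongside the ER-alpha antagonist readout: VM7Luc4E2 cells, charcoal-stripped serum, 0.1 nM 17beta-estradiol final, 22 hr compound incubation at 37C, CellTiter-Fluor fluorescence.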

[3] = qHTS assay to identify small molecule antagonists of the androgen receptor (AR) signaling pathway using the MDA cell line in the presence of 0.5 nM R1881 - cell viability counter screen (AID 1259242); also: nearly all actives have a fitted effect of over 45% in size
Summary of the method: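 Human breast carcinoma MDA-kb2 cells, cultured without CO2, receive compounds alongside 0.5 nM (final) R1881 agonist. After 16 hr at 37C, viability is taken as live-cell protease signal.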

[4] = qHTS assay to identify small molecule HDAC inhibitors (AID 1259364); also: potency is read from the fitted curve at half-maximal effect;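 also: wild-type HCT-116 cells with endogenous class I/II HDAC activity; nearly all actives have a fitted effect of over 45% in size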; as to activity change, negative = inhibition: top concentration of the series differs between compounds
Summary of the method: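 After a 2 hr compound incubation (37C, 5% CO2), HCT-116 cells seeded at 1,500/well the day before received HDAC-Glo reagent; signal read as luminescence after 30 min at room temperature.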

[5] = qHTS assay to identify small molecule HDAC inhibitors - cell viability counter screen (AID 1259365); also: series mostly up to about 92 µM; nearly all actives have a fitted effect of over 50% in size
Summary of the method: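 Following a 2hr exposure of overnight-plated wild-type HCT-116 cells to DMSO-delivered compounds, CellTiter-Glo was added and luminescence recorded after 30min at room temperature.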

[6] = qHTS assay to identify small molecule agonists of the sonic hedgehog signaling (Shh) pathway - cell viability counter screen (AID 1259366); also: nearly all actives have a fitted effect of over 50% in size
Summary of the method: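 After a 4hr attachment at 37C, NIH/3T3 cells bearing an integrated Gli1-driven luciferase reporter were dosed with compounds. Treatment lasted 24hr, with the final hour including CellTiter-Fluor for a fluorescence viability measurement.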

[7] = qHTS assay to identify small molecule antagonists of the sonic hedgehog signaling (Shh) pathway - cell viability counter screen (AID 1259367); also: nearly all actives have a fitted effect of over 55% in size
Summary of the method: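 Fluorescence read-out (CellTiter-Fluor, 1 hr at 37C) taken after 23 hr compound treatment of 3T3 Gli1-Luc cells stimulated with conditioned medium. Cells were seeded at 2,000 per well and pre-incubated 4 hr.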

[8] = qHTS assay to identify small molecule agonists of the sonic hedgehog signaling (Shh) pathway (AID 1259368; calls by dose curve;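 also: NIH/3T3-derived 3T3Gli1-Luc cells carrying a stable Gli1-driven firefly luciferase reporter; series mostly up to about 92 µM; nearly all actives have a fitted effect of over 15% in size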)
Summary of the method: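 Stable NIH/3T3 Gli1-Luc reporter clone; 24 hr cpd exposure after a 4 hr settling period; luminescence endpoint.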

[9] = qHTS assay to identify small molecule antagonists of the sonic hedgehog signaling (Shh) pathway (AID 1259369; calls by dose curve; also: nearly all actives have a fitted effect of over 45% in size)
Summary of the method: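 Gli1 transcriptional reporter (firefly Luc) in NIH/3T3 background, conditioned-medium activated. 24hr exposure, luminescence endpoint.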

[10] = target: Estrogen receptor beta (Homo sapiens) (UniProt Q92731); test: qHTS assay to identify small molecule agonists of the estrogen receptor beta (ER-beta) signaling pathway (AID 1259377; active = well fitted activation curve with a large enough effect in the signal ratio in the repeat runs, not every such curve was filed as active; the % refers to the signal ratio)
Estrogen receptor beta (Homo sapiens), sequence (Q92731 whole entry, looked up): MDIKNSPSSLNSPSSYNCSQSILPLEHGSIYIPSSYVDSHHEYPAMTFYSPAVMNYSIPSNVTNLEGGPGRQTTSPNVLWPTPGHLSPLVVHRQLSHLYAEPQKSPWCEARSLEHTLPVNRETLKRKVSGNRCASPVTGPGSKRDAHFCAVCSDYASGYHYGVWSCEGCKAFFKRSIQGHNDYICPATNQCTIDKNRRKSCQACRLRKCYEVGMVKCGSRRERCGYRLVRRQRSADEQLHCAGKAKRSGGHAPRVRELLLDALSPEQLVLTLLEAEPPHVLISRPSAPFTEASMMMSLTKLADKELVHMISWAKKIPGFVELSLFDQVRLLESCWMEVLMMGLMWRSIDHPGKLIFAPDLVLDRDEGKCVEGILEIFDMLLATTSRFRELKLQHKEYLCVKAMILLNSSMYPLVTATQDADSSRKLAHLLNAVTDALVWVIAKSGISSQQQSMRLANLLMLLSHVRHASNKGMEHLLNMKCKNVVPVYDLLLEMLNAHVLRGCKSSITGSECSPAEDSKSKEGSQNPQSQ
Summary of the method: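 In HEK293T cells bearing a UAS-beta-lactamase reporter under ER-beta control, DMSO-delivered compounds were incubated for 16 hr at 37C. Activity was detected as fluorescence 2 hours after LiveBLAzer B/G FRET substrate addition.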

[11] = target: Estrogen receptor beta (Homo sapiens) (UniProt Q92731); test: qHTS assay to identify small molecule antagonists of the estrogen receptor beta (ER-beta) signaling pathway (AID 1259378; active = well fitted inhibition curve with a large enough effect in the signal ratio in the repeat runs, not every such curve was filed as active; the % refers to the signal ratio)
Summary of the method: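 ER-beta-UAS-bla HEK293T cells in 2% charcoal-stripped FBS medium treated with compound plus 1nM final 17-beta-estradiol for 16 hr at 37C. Beta-lactamase reporter read by FRET substrate fluorescence after 2 hours at room temperature.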

[12] = qHTS assay to identify small molecule agonists of the androgen receptor (AR) signaling pathway in the presence of an antagonist - cell viability counter screen (AID 1259379);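 also: MDA-kb2 human breast cancer cells carrying an MMTV luciferase reporter; series mostly up to about 92 µM; nearly all actives have a fitted effect of over 25% in size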
Summary of the method: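 Counter screen for cell viability run in parallel with the AR agonist-mode luciferase assay. MDA-kb2 cells were co-treated with nilutamide (3.0uM final) and compounds, then incubated 16 hr at 37C, and CellTiter-Fluor fluorescence was measured.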

[13] = qHTS assay to identify small molecule antagonists of the estrogen receptor beta (ER-beta) signaling pathway - cell viability counter screen (AID 1259382); also: series mostly up to about 92 µM; nearly all actives have a fitted effect of over 55% in size
Summary of the method: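 HEK293T ER-beta-UAS-bla, 2% charcoal-stripped FBS; compounds + 1nM E2 16 hr 37C; CellTiter-Glo luminescence, 30 min RT.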

[14] = target: Estrogen receptor (Homo sapiens) (UniProt P03372); test: qHTS assay to identify small molecule agonists of the estrogen receptor alpha (ER-alpha) signaling pathway in the presence of an antagonist (AID 1259383; calls by dose curve; also: top concentration of the series differs between compounds; nearly all actives have a fitted effect of over 15% in size)
Estrogen receptor (Homo sapiens), sequence (P03372 whole entry, looked up): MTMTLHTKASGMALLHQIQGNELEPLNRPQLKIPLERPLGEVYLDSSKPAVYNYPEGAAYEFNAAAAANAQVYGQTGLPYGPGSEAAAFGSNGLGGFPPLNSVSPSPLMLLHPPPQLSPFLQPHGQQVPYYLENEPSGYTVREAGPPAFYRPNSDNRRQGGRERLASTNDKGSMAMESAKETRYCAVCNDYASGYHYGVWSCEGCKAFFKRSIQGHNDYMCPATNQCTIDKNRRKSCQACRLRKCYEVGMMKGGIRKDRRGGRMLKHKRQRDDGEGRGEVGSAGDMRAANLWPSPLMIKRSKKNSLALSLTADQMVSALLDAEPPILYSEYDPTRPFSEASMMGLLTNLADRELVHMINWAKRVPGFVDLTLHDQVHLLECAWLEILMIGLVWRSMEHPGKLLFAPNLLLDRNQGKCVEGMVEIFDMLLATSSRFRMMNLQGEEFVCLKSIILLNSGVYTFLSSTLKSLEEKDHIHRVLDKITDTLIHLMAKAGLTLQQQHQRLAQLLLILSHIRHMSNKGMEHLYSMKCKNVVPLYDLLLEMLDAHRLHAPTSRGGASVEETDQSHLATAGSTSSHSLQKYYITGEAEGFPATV
Summary of the method: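 ER-alpha agonism measured under antagonist challenge: 10.0nM ICI-182,780 (final) plus compound, 15 concentrations, 22hr, VM7Luc4E2 ERE-luciferase cells. Read by luminescence.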

[15] = qHTS assay to identify small molecule agonists of the estrogen receptor beta (ER-beta) signaling pathway - cell viability counter screen (AID 1259380); also: nearly all actives have a fitted effect of over 30% in size
Summary of the method: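 In this qHTS counter screen, HEK293T cells carrying an ER-beta/UAS beta-lactamase reporter, grown in 2% charcoal-stripped FBS, received compound for 16 hr; ATP-based CellTiter-Glo luminescence was then read after 30 min at room temperature.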

[16] = qHTS assay to identify small molecule agonists or antagonists of the thyroid stimulating hormone receptor (TSHR) signaling pathway - wild type cell line counter screen (AID 1259384; calls by dose curve)
Summary of the method: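 Wild-type Hek293 cells, 800/well, 18 h at 37C, then compound with Ro20-1724 for 30 min RT. cAMP by HTRF (cAMP-d2/anti-cAMP cryptate), 1 h RT, fluorescence read. 15 concentrations, triplicates.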

[17] = qHTS assay to identify small molecule phospholipidosis (PLD) inducers (AID 1259344; active = well fitted curve in the direction sought with a large enough effect; an effect the other way counts as inactive or inconclusive)
Summary of the method: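 Read-out is LipidTOX Red fluorescence (ex 595/em 615) imaged in HepG2 cells after 24 h compound exposure at 37 C, with Hoechst nuclear counterstain (ex 352/em 461) allowing per-cell normalisation.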

[18] = target: Androgen receptor (Homo sapiens) (UniProt P10275); test: qHTS assay to identify small molecule antagonists of the androgen receptor (AR) signaling pathway using the MDA cell line in the presence of 0.5 nM R1881 (AID 1259243); also: nearly all actives have a fitted effect of over 50% in size
Androgen receptor (Homo sapiens), sequence (P10275 whole entry, looked up): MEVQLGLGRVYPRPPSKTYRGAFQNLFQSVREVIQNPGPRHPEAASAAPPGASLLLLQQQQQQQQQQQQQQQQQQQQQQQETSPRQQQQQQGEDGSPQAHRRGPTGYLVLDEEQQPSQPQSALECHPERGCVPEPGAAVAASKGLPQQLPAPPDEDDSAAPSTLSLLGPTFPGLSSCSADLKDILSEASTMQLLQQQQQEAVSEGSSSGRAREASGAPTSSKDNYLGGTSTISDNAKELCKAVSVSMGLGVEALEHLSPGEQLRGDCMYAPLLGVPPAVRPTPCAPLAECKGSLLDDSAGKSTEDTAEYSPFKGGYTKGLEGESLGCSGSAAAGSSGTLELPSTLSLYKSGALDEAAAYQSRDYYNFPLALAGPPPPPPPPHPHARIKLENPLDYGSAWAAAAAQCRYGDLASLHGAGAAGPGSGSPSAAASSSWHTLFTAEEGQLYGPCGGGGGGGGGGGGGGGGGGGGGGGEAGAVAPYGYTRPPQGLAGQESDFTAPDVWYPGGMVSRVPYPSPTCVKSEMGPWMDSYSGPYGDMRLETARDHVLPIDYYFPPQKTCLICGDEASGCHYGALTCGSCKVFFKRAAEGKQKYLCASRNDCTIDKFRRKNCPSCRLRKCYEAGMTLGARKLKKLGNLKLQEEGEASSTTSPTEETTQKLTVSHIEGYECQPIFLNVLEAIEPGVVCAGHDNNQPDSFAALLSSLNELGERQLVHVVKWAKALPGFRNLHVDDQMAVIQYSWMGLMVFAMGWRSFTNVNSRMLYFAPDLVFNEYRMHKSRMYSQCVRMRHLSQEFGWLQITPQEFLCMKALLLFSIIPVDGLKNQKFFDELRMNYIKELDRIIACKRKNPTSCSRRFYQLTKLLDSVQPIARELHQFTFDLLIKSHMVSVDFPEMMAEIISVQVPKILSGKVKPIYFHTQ
Summary of the method: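 Cells: MDA-kb2 (MMTV-luc). Stimulus: 0.5 nM R1881. Time: 16 hr, 37C, no CO2. Detection: ONE-Glo luminescence after 30 min at RT.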

[19] = target: Androgen receptor (Homo sapiens) (UniProt P10275); test: qHTS assay to identify small molecule agonists of the androgen receptor (AR) signaling pathway in the presence of an antagonist (AID 1259381; calls by dose curve; also: nearly all actives have a fitted effect of over 15% in size)
Summary of the method: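 AR antagonist background: nilutamide 3.0uM final. Cell line: MDA-kb2, MMTV-driven luciferase, responsive to both AR and GR. Exposure 16hr, 37C, no CO2; ONE-Glo luminescence.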

[20] = target: Estrogen receptor (Homo sapiens) (UniProt P03372); test: qHTS assay to identify small molecule antagonists of the estrogen receptor alpha (ER-alpha) signaling pathway using the BG1 cell line in the presence of 0.1 nM 17-beta-estradiol (AID 1259244); also: nearly all actives have a fitted effect of over 50% in size
Summary of the method: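 Seeding of stripped-serum-adapted VM7Luc4E2 cells, 24 h attachment, compound transfer, then 0.1 nM final 17beta-estradiol; after 22 h incubation, ONE-Glo reagent and luminescence reading.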
% is scaled to controls: 0 for no effect and ±100 for the full control effect.

O=S(=O)(O)c1cc(O)c2ccc(Nc3ccccc3)cc2c1
active: Potency [4] 24.3 µM
inactive: outcome [1] | Potency [2] | outcome [3] | outcome [5] | Potency [6] | Potency [7] | outcome [8] | Potency [9] | Potency [10] | outcome [11] | Potency [12] | outcome [13] | outcome [14]

CC(C)=CCOC(=O)c1ccccc1
inactive: outcome [1] | Potency [2] | outcome [3] | Potency [4] | outcome [5] | Potency [6] | Potency [7] | outcome [8] | Potency [9] | Potency [10] | outcome [11] | Potency [12] | Potency [15] | outcome [16]

CCCCCCOc1ccccc1C(N)=O
inactive: outcome [1] | Potency [2] | outcome [3] | outcome [17] | outcome [5] | Potency [7] | outcome [8] | Potency [10] | outcome [11] | outcome [13] | outcome [14] | outcome [16]

CC(=O)c1ccc2c(c1)Cc1ccccc1-2
inactive: outcome [1] | Potency [2] | outcome [3] | outcome [5] | Potency [6] | Potency [7] | outcome [8] | Potency [9] | Potency [15] | outcome [13] | outcome [14]
active: Potency [4] 27.3 µM

CC1=C(C(=O)O)N2C(=O)[C@@H](NC(=O)[C@H](N)c3ccc(O)cc3)[C@H]2SC1
inactive: outcome [1] | Potency [2] | outcome [3] | outcome [17] | Potency [4] | outcome [5] | Potency [6] | Potency [7] | outcome [8] | Potency [9] | Potency [10] | outcome [11] | Potency [12] | outcome [16]

O=C(OCC1(COC(=O)c2cccnc2)CCCC(COC(=O)c2cccnc2)(COC(=O)c2cccnc2)C1O)c1cccnc1
inactive: outcome [1] | Potency [2] | outcome [3] | outcome [17] | Potency [4] | outcome [5] | outcome [8] | Potency [9] | Potency [12] | Potency [15] | outcome [16]

N[C@@H](CCC(=O)N[C@@H](CS)C(=O)NCC(=O)O)C(=O)O
inactive: cytotoxicity increase [1] -6.34% [at 15.8 µM] | activity change, negative = cytotoxicity [2] -2.09% [at 19 µM] | viability change, negative = cytotoxic [3] 1.98% [at 19 µM] | outcome [17] | activity change, negative = inhibition [4] -2.25% [at 19 µM] | activity change, negative = cytotoxicity [5] 2.26% [at 19 µM] | viability change, negative = cytotoxic [6] -6.52% [at 19 µM] | viability change, negative = cytotoxic [7] 0.577% [at 19 µM] | activity change [8] -0.793% [at 18.9 µM] | activity change, negative = inhibition [9] 20% [at 19 µM] | activity change, negative = cytotoxicity [12] -2.43% [at 19 µM] | activity change, negative = cytotoxicity [15] 8.98% [at 19 µM] | cAMP activity change [16] 2.89% [at 18.9 µM]

COC(=O)CCCCCCCC(=O)OC
inactive: outcome [1] | Potency [2] | outcome [3] | Potency [4] | outcome [5] | Potency [6] | Potency [7] | outcome [8] | Potency [9] | Potency [10] | outcome [11] | Potency [12] | Potency [15] | outcome [13] | outcome [14] | outcome [16]

CC(=O)Nc1cccc(C)c1
inactive: outcome [1] | Potency [2] | outcome [3] | Potency [4] | outcome [5] | Potency [6] | Potency [7] | outcome [8] | Potency [9] | Potency [12] | outcome [14] | outcome [16]

COCCOCCOCCOCCOCCO
inactive: outcome [1] | Potency [2] | outcome [3] | Potency [4] | outcome [5] | Potency [6] | Potency [7] | outcome [8] | Potency [9] | Potency [10] | outcome [11] | Potency [12] | outcome [13] | outcome [16]

C=Cc1ccccn1
inactive: outcome [1] | Potency [2] | outcome [3] | Potency [4] | outcome [5] | Potency [6] | Potency [7] | outcome [8] | Potency [9] | Potency [12] | Potency [15] | outcome [13] | outcome [16]

CCCCCOC(=O)CCC
inactive: outcome [1] | Potency [2] | outcome [3] | Potency [4] | outcome [5] | Potency [6] | Potency [7] | outcome [8] | Potency [9] | Potency [10] | Potency [12] | outcome [13] | outcome [16]

CC(=O)Nc1ccc(S(=O)(=O)Cl)cc1
inactive: outcome [1] | Potency [2] | outcome [3] | Potency [4] | outcome [5] | Potency [7] | outcome [8] | Potency [9] | Potency [10] | outcome [11] | Potency [12] | Potency [15] | outcome [13]

CC(=O)OC(C)OC(=O)C(C)c1ccc(-c2ccccc2)c(F)c1 (stereo not drawn)
inactive: outcome [1] | outcome [3] | Potency [18] | outcome [17] | Potency [4] | outcome [5] | Potency [6] | Potency [7] | outcome [8] | Potency [9] | Potency [10] | outcome [11] | Potency [12] | Potency [15] | Potency [19] | outcome [13] | outcome [14] | outcome [16]

CCC(C)NC(N)=O (stereo not drawn)
inactive: outcome [1] | outcome [3] | Potency [18] | Potency [20] | Potency [4] | outcome [5] | Potency [6] | Potency [7] | outcome [8] | Potency [9] | Potency [10] | outcome [11] | Potency [12] | Potency [15] | Potency [19] | outcome [14] | outcome [16]

O=C1c2ccccc2C(=O)N1CCl
inactive: outcome [1] | outcome [3] | Potency [18] | Potency [4] | outcome [5] | Potency [6] | Potency [7] | outcome [8] | Potency [12] | Potency [15] | Potency [19] | outcome [13] | outcome [14]

CC1COc2ccccc2N1 (stereo not drawn)
inactive: outcome [1] | Potency [2] | outcome [3] | Potency [4] | outcome [5] | Potency [6] | outcome [8] | Potency [9] | Potency [12] | Potency [15] | outcome [13] | outcome [16]

CCOCCOCCOCC
inactive: outcome [1] | Potency [2] | outcome [3] | Potency [4] | outcome [5] | Potency [7] | outcome [8] | Potency [9] | Potency [10] | outcome [11] | Potency [15] | outcome [13]
